From PubChem
A selection: hits, their analogues and other compounds. The true share with any hit is near 7.9%.
KB-V1 cytotox: kills drug-selected multidrug resistant KB-V1 cells; KB-V1 MDR cells viability, CellTiter-Glo, 72 h; Potency, µM (highest dose often 46.1 µM), usual class: cytotoxic; 400,000 compounds, 3.4% hits; AID 1347076; note: % is set by controls: 0 for no effect and ±100 for the full control effect; nearly all actives have a fitted effect of over 60% in size
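Readout: CellTiter-Glo luminescence, 10 min after addition. Cells: KB-V1 MDR subline, 72 h at 37 degrees C with compound. Analysis: corrected, normalized data fitted to concentration-effect curves.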
HT1080NT lethal: kills 2HG-producing HT-1080-NT fibrosarcoma cells. 360,000 compounds, 1.6% hits. Potency, µM (doses to about 46.1 µM), for the others: at the highest dose activity, negative = less viability, hits mostly cytotoxic. HT-1080-NT fibrosarcoma viability, CellTiter-Glo ATP luminescence, 48 h. AID 686970;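 note: NT is the 2HG producing partner of a matched IDH1 knockdown line; 0% = DMSO-treated cells and -100% = media-only wells without cells; nearly all actives have a fitted effect of over 55% in size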
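Toxicity toward the 2HG-producing NT line was scored as %Activity, normalised to DMSO and no-cell wells, from CellTiter-Glo luminescence after 48 hours' treatment.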
SW480 rerep: DNA re-replication induction in SW480 cells | AID 624297 | Potency, µM (highest dose often 46.1 µM), for inactives: at the top dose re-replication activation, most hits filed as activators | SW480 DNA re-replication, Hoechst DNA content imaging, 48 h | 340,000 compounds, 1.8% hits; note: % of control where 0% means no effect; nearly all actives have a fitted effect of over 55% in size
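Compounds, transferred as 23 nL by pin tool, were incubated with cells for 48 hr; DNA content per nucleus was then quantified by Hoechst staining and fluorescence plate imaging.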
MCF10A rereplic: induces DNA re-replication in MCF 10a normal breast cells. 350,000 compounds, 2.9% hits. MCF 10A DNA re-replication, Hoechst nuclear intensity, 48 h. AID 624296. Potency, µM (series often up to 46.1 µM), without a hit: at the top dose activity, positive = re-replication, actives largely listed as activators; note: % of control where 0% means no effect; nearly all actives have a fitted effect of over 50% in size
KB-3-1 tox: kills parental KB-3-1 adenocarcinoma cells | Potency, µM (titrated, usually from 46.1 µM), hits mostly cytotoxic | AID 1347075 | KB-3-1 viability, CellTiter-Glo ATP luminescence, 72 h | 400,000 compounds, 1.4% hits; note: % is set by controls: 0 for no effect and ±100 for the full control effect; nearly all actives have a fitted effect of over 60% in size
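72 h, 37 °C compound treatment of KB-3-1 parental cells; CellTiter-Glo added, 10 min, luminescence read. Data corrected against DMSO-only plates and normalized before curve fitting.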
HT1080 IDH1KD tx: toxicity to HT-1080 IDH1 knockdown cells (counter line) | HT-1080 IDH1 knockdown viability, ATP luminescence, 48 h | Potency, µM (doses to about 46.1 µM), for inactives: top-dose activity, negative = toxicity, usual class: cytotoxic | 360,000 compounds, 2% hits;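 note: 0% = DMSO wells and -100% = cell-free medium wells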
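Cytotoxicity counter-line: IDH1KD HT-1080, 48 h, CellTiter-Glo. Curves classed by r2, magnitude and activity.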
* = called active by the depositor; i = inactive; u = inconclusive; x = no result given; ! = a repeat was not active; [ ] = dose if it differs, or a comment. Calls come from the whole dose curve; as a rule, active = well fitted curve in the direction sought with a large enough effect; inconclusive = small, poorly fitted or top-dose-only effect, or another doubt; inactive = no such curve, though single readings can be large; an effect the other way counts as inactive or inconclusive. Potency is the fitted concentration of half-maximal effect.

SMILES	KB-V1 cytotox	HT1080NT lethal	SW480 rerep	MCF10A rereplic	KB-3-1 tox	HT1080 IDH1KD tx
CCn1c(C(=O)NCCCN2CCc3ccccc3C2)cc2sccc21	9.2µM*	20µM*	u	6%	i	u
Cc1ccc(-c2cccc(C3CC=CC4C3C(=O)N(Cc3ccccc3)C4c3cc(C)ccc3F)c2)cc1 (configuration not stated)	i	-20%	-1%	-1%	21µM*	-1%
Cc1ccc(S(=O)(=O)N(C)c2ccc(C(=O)Nc3cccc(C)n3)cc2)cc1	u	1%	-5%	u	i	-13%
N#C/C(=C(/O)COc1ccc(Cl)cc1)c1nc2ccccc2s1	13µM*	-9%	0%	16µM*	u	-6%
Cc1cc(NC(=O)Cc2csc(-c3ccccc3)n2)ccc1Br	18µM*	0%	-117%	4%	u	5%
CC(=NCCc1c(C)[nH]c2ccc(OC(F)(F)F)cc12)C1=C(O)CC(c2ccccc2)CC1=O (configuration not stated)	u	u	8.2µM*	8.2µM*	4.6µM*	u
C=CCNC(=O)C1CCN(c2cnccn2)CC1	u	u	-50%	0.23µM*	i	11%
O=C(/C=C/c1cccc(F)c1)NNC(=O)c1ccncc1	8.2µM*	-8%	0%	5%	u	-30%
Cc1nnc(NCc2ccc(F)cc2)c2c1nnn2Cc1ccccc1Cl	i	x	x	x	i	x
O=C(Nc1ccc2c(c1)OCO2)N1CCN(c2cccc(C(F)(F)F)c2)CC1	i	-4%	-1%	17%	i	-1%
Cc1cccc(C)c1-n1nnnc1C(c1ccnc2ccccc12)N1CCN(C(=O)OC(C)(C)C)CC1 (configuration not stated)	u	5%	x	x	i	3%
Cc1cc(NC(=O)CSc2nc3c(C)ccc(C)c3cc2C#N)no1	i	-4%	4%	0%	i	-7%
O=C(COC(=O)/C=C/c1ccc(C(F)(F)F)cc1)NCc1ccco1	i	3%	3%	5%	i	-1%
N#C/C(=C\c1c(N2CCCCC2)nc2ccccn2c1=O)C(=O)NCc1ccco1	2.9µM*	-1%	7%	-33%	u	2%
CN(C)S(=O)(=O)c1ccc(Cl)c(NC(=O)CN2CCN(Cc3ccc4c(c3)OCO4)CC2)c1	15µM*	0%	4%	u	u	-3%
CCOC(=O)c1c(C)oc2c1c(C(c1ccccc1)N1CCOCC1)c(O)c1ccccc12 (configuration not stated)	18µM*	0%	u	4.1µM*	i	0%
Cc1ccsc1C(=O)N(C)CC(=O)N(CC(C)C)c1c(N)n(CC(C)C)c(=O)[nH]c1=O	u	-8%	5%	0%	i	-3%
O=[N+]([O-])CC(c1ccc(F)cc1)c1c[nH]c2ccccc12 (configuration not stated)	i	u	u	13µM*	u	u
Cc1nn(CC(=O)NC2CC2)c(C)c1S(=O)(=O)N(C)C	i	2%	x	x	i	2%
COc1cc2c(cc1OC)C1=C(C#N)CN(C3CCCCC3)CN1CC2	21µM*	-23%	1%	3%	i	-2%
COc1ccc(NC(=S)NNC(=O)c2ccccc2OC(F)F)cc1	i	3.5µM*	0.58µM*	u	i	3.5µM*
COc1ccc(N2C(=O)c3ccc(C(=O)OC(C)C)cc3C2=O)cc1	i	-23%	u	u	18µM*	0%
CCN1C(=O)c2cccc3c(S(=O)(=O)NCCc4c[nH]c5ccccc45)ccc1c23	i	0%	-2%	10%	i	-1%
CC[N+](CC)=N/N=C1\C=CC[N+]([O-])=C1	i	19%	x	x	i	u
COc1ccc(-c2cnc(C(N)=O)c(=O)[nH]2)cc1	i	8%	x	x	i	-1%
SMILES	KB-V1 cytotox	HT1080NT lethal	SW480 rerep	MCF10A rereplic	KB-3-1 tox	HT1080 IDH1KD tx
CN(C)c1ccc2c(=O)c3ccccc3oc2n1	i	-15%	x	x	i	-29%
CCOC(=O)c1c(NC(=O)Cn2cnc([N+](=O)[O-])n2)sc2c1CCC(C)C2 (configuration not stated)	i	u	2%	2%	i	u
CCCNC(=O)c1noc2c1CCc1ccccc1-2	i	u	-5%	-2%	i	10%
CC(=O)Nc1ccccc1Nc1nc(NCCO)nc(N2CCCC2)n1	i	x	3%[9.22 µM]	8%	i	x
C=C1OC(CO)(n2cnc3c(N)ncnc32)C(O)C1O (configuration not stated)	i	x	x	x	i	x
CCN1C(=O)[C@H]2[C@@H](c3ccc(Cl)cc3)N3C(=O)CN(CC4CC4)C(=O)[C@@]3(C)[C@H]2C1=O	i	13%	u	u	i	13%
CCOC(=O)c1ccc(NC(=O)Nc2ccon2)cc1	u	0.58µM*	u	1.3µM*	0.58µM*	0.92µM*
CC(=O)NCCCc1nc2ccccc2n1Cc1c(F)cccc1Cl	i	0%	-9%	3%	i	-2%
COc1ccc(C2C(C#N)=C(N)N(c3sc4c(c3C#N)CCCC4)C3=C2C(=O)CC(C)(C)C3)cc1OC (configuration not stated)	i	-19%	8%	7%	i	0%
O=C(CCC1N=C2c3ccccc3N=C(SCc3cccc(F)c3)N2C1=O)NCc1ccc(F)cc1 (configuration not stated)	i	x	x	x	i	x
Oc1ccc(N=Nc2ccccc2)o1	i	16µM*	u	u	i	23µM*
O=S(=O)(c1ccc(NC(=S)NCCC(c2ccccc2)c2ccccc2)cc1)N1CCOCC1	u	-27%	u	5.2µM*	u	u
CCc1ccccc1NS(=O)(=O)c1ccc2[nH]cc(C(=O)NC3CCCC3)c(=O)c2c1	u	u	-245%	u	15µM*!	18µM*
CC(C)(CNC(=O)c1cc(Cl)c(O)c(Cl)c1)N1CCCCC1	i	14%	-2%	-6%	i	7%
COc1cc(O)oc1C=Nc1ccc(C(=O)O)cc1	23µM*	u	-4%	-4%	u	u
CC1CC(=O)N(CC(=O)Nc2ccc3c(c2)OCO3)c2ccccc2S1 (configuration not stated)	16µM*	-2%	1%	3%	u	-22%
Cc1ccc(C(=O)Nc2nc(-c3ccccn3)cs2)cc1S(=O)(=O)N1CCOCC1	u	18µM*	u	21µM*	i	4.6µM*
